Laboratory results as given in PubChem BioAssay (Tox21).
Unmarked numbers belong to inactive results. Records with an inconclusive call do not appear. Entries that show only a call come without a potency. The source made the active and inactive calls. Unless noted, calls come from the whole dose curve; as a rule, active = well fitted curve in the direction sought with a large enough effect in the repeat runs; inconclusive = weak or mixed curves; inactive = no such curve, though single readings can be large; an effect the other way counts as inactive or inconclusive.

Tests used:
[1] = qHTS assay for small molecules that induce genotoxicity in human embryonic kidney cells expressing luciferase-tagged ATAD5 (AID 651632); note: nearly all actives have a fitted effect of over 15% in size
In short: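 Luminescence read-out: after 16 hr compound exposure at 37C, ATAD5-luciferase HEK293T cells received Amplite, 30 min RT, then CCD imaging. A rise in signal marks genotoxic stress.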

[2] = qHTS assay for small molecule agonists of the p53 signaling pathway - cell viability (AID 651633; calls by dose curve;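 note: p53RE-bla HCT reporter cells with a stable beta-lactamase p53 reporter; series mostly up to about 83 µM; nearly all actives have a fitted effect of over 30% in size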)
In short: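 p53RE-bla cells were treated with compound for 16 hours at 37 C. Cytotoxicity was then measured as CellTiter-Glo luminescence after 30 min at room temperature.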

[3] = qHTS assay for small molecules that induce genotoxicity in human embryonic kidney cells expressing luciferase-tagged ATAD5 - cell viability (AID 651634; calls by dose curve; note: nearly all actives have a fitted effect of over 25% in size; note: potency is the fitted concentration of half-maximal effect)
In short: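 HEK293T ATAD5-luc cells, 2,000/well; compound 15.5 hr, 37C/5% CO2; CellTiter-Fluor 30 min, 37C; fluorescence read.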

[4] = qHTS assay for small molecule disruptors of the mitochondrial membrane potential - cell viability (AID 720634; calls by dose curve;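 note: human HepG2 liver cancer cells; series mostly up to about 83 µM; nearly all actives have a fitted effect of over 20% in size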)
In short: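 Luminescence from CellTiter-Glo (ATP content) gave viability in HepG2 cells, read in the same wells as the MMP dye assay after 1 hr compound exposure at 37 C.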

[5] = qHTS assay to test for compound auto fluorescence at 590 nm (red) in HepG2 cells (AID 720674)
In short: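 Seeding: 2,000 HepG2 cells/well, MEM/10% FBS, overnight 37 C. Dosing: compound vs DMSO. Incubation: 1 hr, 37 C, 5% CO2. Read: fluorescence 540 ex/590 em, Rose Bengal sodium as red reference.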

[6] = qHTS assay to test for compound auto fluorescence at 535 nm (green) in HepG2 cells (AID 720675)
[7] = qHTS assay to test for compound auto fluorescence at 460 nm (blue) in HEK293 cells (AID 720678); note: potency is the fitted concentration of half-maximal effect
In short: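 HEK293 cells (2,000 per well, medium with 10% dialyzed FBS) attached for 4-5 hr at 37C, then received compound and stood overnight at 37C, 5% CO2. Blue fluorescence was read at Ex/Em 405/460 nm and expressed relative to triamterene.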

[8] = qHTS assay to test for compound auto fluorescence at 590 nm (red) in HEK293 cells (AID 720679)
In short: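 HEK293 cells (2,000/well, medium with 10% dialyzed FBS) attached for 4-5 hr at 37C, received 23 nL compound and were incubated overnight at 37C, 5% CO2. Red fluorescence was then read at 540/590nm Ex/Em, referenced to Rose Bengal sodium.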

[9] = qHTS assay to test for compound auto fluorescence at 535 nm (green) in HEK293 cells (AID 720680)
[10] = qHTS assay to test for compound auto fluorescence at 460 nm (blue) in HEK293 cell free culture (AID 720681); note: potency is the fitted concentration of half-maximal effect
In short: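 Compounds were added to cell-free DMEM with 10% FBS and fluorescence read directly. The blue channel used 405 nm excitation and 460 nm emission, with triamterene as the reference fluorophore.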

[11] = qHTS assay to test for compound auto fluorescence at 535 nm (green) in HEK293 cell free culture (AID 720682)
In short: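 Fluorescein serves as the green reference fluorophore; each compound's intrinsic emission at 535 nm (excitation 485 nm) is reported as an equivalent amount of that dye, measured in serum-containing DMEM without cells.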

[12] = qHTS assay to test for compound auto fluorescence at 590 nm (red) in HEK293 cell free culture (AID 720683)
In short: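 Cell-free wells of DMEM with 10% FBS received compound, and intrinsic fluorescence was read at excitation/emission 540/590 nm. Values expressed as equivalence to Rose Bengal sodium.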

[13] = qHTS assay to test for compound auto fluorescence at 590 nm (red) in HepG2 cell free culture (AID 720684)
In short: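 Auto fluorescence equivalency versus Rose Bengal sodium, red channel Ex/Em 540/590 nm; compounds in cell-free MEM/10% FBS; DMSO vehicle control.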

[14] = qHTS assay to test for compound auto fluorescence at 460 nm (blue) in HepG2 cell free culture (AID 720685); note: potency is the fitted concentration of half-maximal effect
In short: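 Cell-free plates of MEM plus 10% FBS received 23 nL compound or DMSO vehicle; blue-channel (405/460 nm) intensity scored against triamterene as reference fluorophore.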

[15] = qHTS assay to test for compound auto fluorescence at 535 nm (green) in HepG2 cell free culture (AID 720686)
[16] = qHTS assay to test for compound auto fluorescence at 460 nm (blue) in HepG2 cells (AID 720687); note: potency is the fitted concentration of half-maximal effect
In short: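 HepG2 cells in MEM with 10% FBS, attached overnight at 37 C, were exposed to compound or DMSO for 1 hr at 37 C, 5% CO2. Blue fluorescence was read at 405/460 nm, with triamterene as reference fluorophore.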

[17] = biological target: Glucocorticoid receptor (Homo sapiens) (UniProt P04150); experiment: qHTS assay to identify small molecule agonists of the glucocorticoid receptor (GR) signaling pathway (AID 720691; active = well fitted activation curve with a large enough effect in the signal ratio in the repeat runs, not every such curve was filed as active; the % refers to the signal ratio)
In short: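 HeLa GR-bla reporter line; cells pre-incubated 4 h, compound in DMSO 18 h at 37 C; LiveBLAzer B/G FRET substrate 2 h RT; fluorescence intensity read-out.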

[18] = biological target: Glucocorticoid receptor (Homo sapiens) (UniProt P04150); experiment: qHTS assay to identify small molecule antagonists of the glucocorticoid receptor (GR) signaling pathway (AID 720692; active = well fitted inhibition curve with a large enough effect in the signal ratio in the repeat runs, not every such curve was filed as active; the % refers to the signal ratio)
In short: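 Read-out: beta-lactamase FRET substrate fluorescence, 2 h at room temperature, in HeLa cells stably carrying a GRE-driven bla reporter. Compounds were co-incubated with 5 nM dexamethasone agonist (final) for 18 h at 37 C.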

[19] = qHTS assay for small molecule disruptors of the mitochondrial membrane potential (AID 720635)
In short: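 HepG2 cells exposed to compound 1 hr at 37C, then Mito-MPS dye 30 min. Ratio read of aggregate (540/590 nm) versus monomer (490/535 nm) fluorescence.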
Tags give direction and shape of the fitted curve or compound fluorescence and quenching.

Chain of Glucocorticoid receptor (Homo sapiens) (P04150 whole entry, looked up): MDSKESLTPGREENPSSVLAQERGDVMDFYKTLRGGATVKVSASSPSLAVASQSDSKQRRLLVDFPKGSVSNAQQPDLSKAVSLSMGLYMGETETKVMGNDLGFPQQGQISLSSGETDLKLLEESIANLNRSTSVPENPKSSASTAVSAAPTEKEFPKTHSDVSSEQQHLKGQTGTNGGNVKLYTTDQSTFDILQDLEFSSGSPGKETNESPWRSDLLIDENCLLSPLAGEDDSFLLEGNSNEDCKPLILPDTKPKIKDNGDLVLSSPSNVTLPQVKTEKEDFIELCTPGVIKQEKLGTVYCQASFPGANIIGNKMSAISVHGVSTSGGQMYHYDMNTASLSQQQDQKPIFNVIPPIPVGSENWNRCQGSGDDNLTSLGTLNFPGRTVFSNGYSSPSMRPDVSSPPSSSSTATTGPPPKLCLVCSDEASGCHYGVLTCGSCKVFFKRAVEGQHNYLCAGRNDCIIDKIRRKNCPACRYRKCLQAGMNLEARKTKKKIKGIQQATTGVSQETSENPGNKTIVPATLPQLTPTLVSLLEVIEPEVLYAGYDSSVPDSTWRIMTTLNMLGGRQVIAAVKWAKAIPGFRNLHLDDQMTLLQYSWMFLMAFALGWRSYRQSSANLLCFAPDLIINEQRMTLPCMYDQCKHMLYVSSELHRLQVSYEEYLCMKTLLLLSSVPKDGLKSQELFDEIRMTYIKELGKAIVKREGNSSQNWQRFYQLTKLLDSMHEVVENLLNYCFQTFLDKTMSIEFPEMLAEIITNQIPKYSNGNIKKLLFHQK

Structure (SMILES)	Potency [1]	Potency [2]	Potency [3]	outcome [4]	outcome [5]	outcome [6]	Potency [7]	outcome [8]	outcome [9]	Potency [10]	outcome [11]	outcome [12]	outcome [13]	Potency [14]	outcome [15]	Potency [16]	Potency [17]	Potency [18]	Potency [19]
Nc1cccc2c(N)cccc12	inactive	inactive	inactive	inactive	inactive	inactive	inactive	inactive	inactive	inactive	inactive	inactive	inactive	inactive	inactive	inactive	inactive	–	–
Cc1ccc(Nc2c(F)cccc2Cl)c(CC(=O)O)c1	inactive	inactive	inactive	inactive	inactive	inactive	inactive	inactive	inactive	inactive	inactive	inactive	inactive	inactive	inactive	inactive	inactive	inactive	–
Cc1cc([N+](=O)[O-])ccc1N	inactive	inactive	47.9 µM (active)	inactive	inactive	inactive	inactive	inactive	inactive	inactive	–	–	inactive	inactive	inactive	inactive	inactive	inactive	–
CCOC(=O)c1ccc(NC(=O)CN2CCCCC2)cc1	inactive	inactive	inactive	inactive	inactive	inactive	inactive	inactive	inactive	inactive	–	inactive	inactive	inactive	inactive	inactive	inactive	inactive	–
O=C1[C@@H]2[C@H]3CC[C@H](C3)[C@@H]2C(=O)N1CCCCN1CCN(c2ncccn2)CC1	inactive	inactive	inactive	inactive	inactive	inactive	inactive	inactive	inactive	inactive	inactive	inactive	inactive	inactive	inactive	inactive	inactive	inactive	–
CC(=O)NNC(C)=O	inactive	inactive	inactive	inactive	inactive	inactive	inactive	inactive	inactive	inactive	inactive	inactive	inactive	inactive	inactive	inactive	inactive	inactive	–
COc1cc(C(C)=O)ccc1OCCCN1CCC(c2noc3cc(F)ccc23)CC1	inactive	inactive	inactive	inactive	inactive	inactive	inactive	inactive	inactive	inactive	inactive	inactive	inactive	–	inactive	inactive	inactive	inactive	–
CO[C@@H]1[C@@H](OC)[C@H](C)[C@@](O)(CC(=O)O)O[C@H]1[C@H](C)[C@H]1O[C@@]2(CC[C@@](C)([C@H]3CC[C@@](C)([C@@H]4O[C@@H]([C@H]5O[C@](C)(O)[C@H](C)C[C@@H]5C)C[C@@H]4OC4C[C@H](OC)[C@@H](OC)[C@H](C)O4)O3)O2)C[C@H](O)[C@H]1C (some centres undefined)	inactive	inactive	1.19 µM (active)	inactive	inactive	inactive	inactive	inactive	inactive	inactive	–	inactive	inactive	–	inactive	inactive	inactive	–	–
CC(=O)OCCC(C)CC(C)(C)C (centres undefined)	inactive	inactive	inactive	inactive	inactive	inactive	inactive	inactive	inactive	inactive	inactive	inactive	inactive	inactive	inactive	inactive	inactive	–	–
CCOC(=O)c1c(N)sc2c1CCN(Cc1ccccc1)C2	inactive	inactive	inactive	inactive	inactive	inactive	14.1 µM [fluorescent] (active)	inactive	inactive	15.8 µM (active)	–	inactive	inactive	15.8 µM [fluorescent] (active)	inactive	17.8 µM [fluorescent] (active)	inactive	–	–
CCCCCCCCCCCC(=O)OCC(O)CO (centres undefined)	inactive	inactive	inactive	inactive	inactive	inactive	inactive	inactive	inactive	inactive	inactive	inactive	inactive	inactive	inactive	inactive	–	–	–
CC(=O)OCC1=C(C(=O)O)N2C(=O)[C@@H](NC(=O)CSc3ccncc3)[C@H]2SC1	inactive	inactive	inactive	inactive	inactive	inactive	inactive	inactive	inactive	inactive	–	inactive	inactive	inactive	inactive	–	inactive	–	–
CC(CCc1ccc(O)cc1)NCCc1ccc(O)c(O)c1 (centres undefined)	inactive	inactive	inactive	inactive	inactive	inactive	inactive	inactive	inactive	inactive	–	–	inactive	inactive	inactive	inactive	inactive	inactive	–
CC(C)OC(=O)c1ccccc1C(=O)OC(C)C	inactive	inactive	inactive	inactive	inactive	inactive	inactive	inactive	inactive	inactive	–	inactive	inactive	inactive	inactive	inactive	inactive	inactive	inactive
